We go through seven compounds from PubChem BioAssay (NCI).

Among the test systems are HCT-15 colon; HT29 colon; SNB-75 CNS; SNB-19 CNS; U251 CNS; PC-3 prostate; SK-MEL-5 melanoma; UACC-62 melanoma; LOX IMVI melanoma; SK-MEL-28 melanoma; SK-MEL-2 melanoma; EKVX NSCLC; SN12C renal; UO-31 renal; TK-10 renal; ACHN renal; CAKI-1 renal; A498 renal; CCRF-CEM leukemia; MOLT-4 leukemia.
Common to all, as to test: NCI-60 one-dose screen, 48 h (100 = growth as untreated, 0 = no growth, -100 = all killed)
Common to all, as to details: 10 µM unless noted

This is part of a sample that, as a whole, favours compounds with a hit. Of some 83,000 tested, about 20% had one in any assay.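 Assay: single dose, 48 h. Readout: percent growth (0 = no net growth; negative = cell death). Active: <10.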 A number with no mark means an inactive call. The source made the active and inactive calls.

With `COc1ccc([C@H]2[C@H](O)C(=O)N2c2cc(OC)c(OC)c(OC)c2)cc1F`, the growth with HCT-15 colon is 7.86% (active); in the assay with HT29 colon it was -26% (active); in the assay on SNB-75 CNS it was 19%; in the assay with SNB-19 CNS, 27.7%; in the assay on U251 CNS, 7.47% (active); with PC-3 prostate, 19.8%. Besides, the growth in the assay with SK-MEL-5 melanoma is -30.9% (active); in the assay with UACC-62 melanoma, 33.3%; in the assay on LOX IMVI melanoma it was -6.07% (active); with SK-MEL-28 melanoma, 63%; in the assay with SK-MEL-2 melanoma, -43.3% (active); in the assay on EKVX NSCLC it was 44.7%. The growth with SN12C renal is 27.3%; with UO-31 renal, 34.2%; with TK-10 renal, 86.2%; in the assay on ACHN renal it was 24.6%; in the assay with CAKI-1 renal it was 29.6%; in the assay with A498 renal it was -26.1% (active). Further, the growth is 17.9% in the assay with CCRF-CEM leukemia and 15.2% in the assay on MOLT-4 leukemia.

Take `NC(N)=Nc1ccc(Oc2cccc(Oc3ccc(Cl)c(C(F)(F)F)c3)c2)cn1`: the growth in the assay on HCT-15 colon was -83.7% (active); in the assay with HT29 colon it was -68.4% (active); in the assay on SNB-75 CNS, 73.3%; with SNB-19 CNS, -84.5% (active); with U251 CNS, -82.2% (active); in the assay on PC-3 prostate it was -93.8% (active). Moreover, the growth in the assay with SK-MEL-5 melanoma was 14.3%; in the assay with UACC-62 melanoma, -77.5% (active); with LOX IMVI melanoma, -88.6% (active); with SK-MEL-28 melanoma it was -29.4% (active); with SK-MEL-2 melanoma, -36.3% (active); in the assay on EKVX NSCLC it was -7.2% (active). In addition, the growth in the assay on SN12C renal was -86.6% (active); in the assay on UO-31 renal it was 49.7%; in the assay with TK-10 renal it was -27.1% (active); in the assay with ACHN renal, -99.7% (active); with CAKI-1 renal, 9.01% (active); in the assay on A498 renal, 15.1%. In addition, the growth in the assay with CCRF-CEM leukemia is -29.8% (active); in the assay on MOLT-4 leukemia, -48.7% (active).

Turning to `COc1cc(OC)c(/C=C/S(=O)(=O)Cc2ccc(OC)c(NCC(=O)NO)c2)c(OC)c1`, the growth with HCT-15 colon is 12.9%; in the assay on HT29 colon, 5.84% (active); in the assay on SNB-75 CNS, 27.6%; in the assay on SNB-19 CNS, 18.5%; with U251 CNS, 13.4%; in the assay with PC-3 prostate, 22.7%. Moreover, the growth in the assay with SK-MEL-5 melanoma is -30.6% (active); in the assay with UACC-62 melanoma, 12.4%; in the assay on LOX IMVI melanoma it was 8.14% (active); with SK-MEL-28 melanoma, 56.8%; with SK-MEL-2 melanoma it was 51.1%; in the assay on EKVX NSCLC it was 34.4%. Also, the growth with SN12C renal was 19.2%; in the assay with UO-31 renal it was 35.4%; with TK-10 renal, 65%; in the assay on ACHN renal, 27.9%; in the assay on CAKI-1 renal, 25.7%; in the assay on A498 renal, -11.7% (active). Besides, the growth in the assay with CCRF-CEM leukemia is 14.8%; in the assay with MOLT-4 leukemia, 16.5%.

As to `CCCCCc1ccc(S(=O)(=O)Nc2cc(-c3csc(NC(=O)CN4CCN(CCO)CC4)n3)ccc2OC)cc1`, the growth in the assay on HCT-15 colon is -9.25% (active); in the assay on HT29 colon it was 4.51% (active); in the assay with SNB-75 CNS, 92.6%; in the assay on SNB-19 CNS it was 31%; in the assay with U251 CNS it was 2.41% (active); with PC-3 prostate, 48%. For the same compound, the growth with SK-MEL-5 melanoma is -88.8% (active); in the assay with UACC-62 melanoma, -32.9% (active); in the assay on LOX IMVI melanoma, -82.5% (active); with SK-MEL-28 melanoma it was -60.5% (active); with SK-MEL-2 melanoma, 94.9%; with EKVX NSCLC, 73.6%. The growth in the assay with SN12C renal was 74.7%; in the assay with UO-31 renal, 54.5%; in the assay with TK-10 renal, 104%; in the assay with ACHN renal, 65.6%; in the assay with CAKI-1 renal, 70.8%; in the assay with A498 renal, 63.1%. Moreover, the growth was 4.78% (active) with CCRF-CEM leukemia and 6.18% (active) in the assay with MOLT-4 leukemia.

As for `COc1cccc(O)c1/C=C(/C)c1ccc2c(OC)cccc2[o+]1`, the growth in the assay with HCT-15 colon is 95.1%; in the assay on HT29 colon it was 118%; with SNB-75 CNS, 97.1%; with SNB-19 CNS it was 103%; with U251 CNS, 106%; in the assay on PC-3 prostate, 97.5%. Moreover, the growth with SK-MEL-5 melanoma is 105%; with UACC-62 melanoma, 93.7%; with LOX IMVI melanoma, 83.9%; with SK-MEL-28 melanoma, 101%; in the assay on SK-MEL-2 melanoma it was 107%; in the assay with EKVX NSCLC it was 96.5%. The growth in the assay on SN12C renal was 99.5%; in the assay on UO-31 renal, 79.7%; in the assay on TK-10 renal it was 140%; with ACHN renal, 98.9%; in the assay on CAKI-1 renal, 90.3%; with A498 renal, 95.7%. For the same compound, the growth with CCRF-CEM leukemia was 106%; in the assay with MOLT-4 leukemia, 107%.

As to `NC(N)=Nc1ccc(Nc2cccc(Nc3ccc(Cl)c(C(F)(F)F)c3)c2)cn1`, the growth was 68.4% in the assay on HCT-15 colon; 29.8% in the assay with HT29 colon; 45.6% in the assay on SNB-75 CNS; 4.1% (active) in the assay with SNB-19 CNS; -43.2% (active) in the assay on U251 CNS; -24.9% (active) in the assay with PC-3 prostate. Further, the growth is 34.5% in the assay on SK-MEL-5 melanoma; 24.5% in the assay with UACC-62 melanoma; 13.8% in the assay on LOX IMVI melanoma; 40.3% in the assay on SK-MEL-28 melanoma; 53.7% in the assay with SK-MEL-2 melanoma; 43.1% with EKVX NSCLC. Besides, the growth in the assay with SN12C renal is 13.3%; with UO-31 renal it was 82.3%; in the assay on TK-10 renal, 98%; in the assay with ACHN renal, 78.1%; with CAKI-1 renal, 41.6%; in the assay on A498 renal, 58.8%. In addition, the growth in the assay with CCRF-CEM leukemia was 5.61% (active); with MOLT-4 leukemia, 12.8%.

In the case of `Cc1ccc(-n2cc(/C=N/NC(=O)c3ccncc3)c(-c3ccc(S(C)(=O)=O)cc3)n2)cc1`, the growth was 37% in the assay on HCT-15 colon; 76.6% with HT29 colon; 95.7% in the assay with SNB-75 CNS; 89.9% with SNB-19 CNS; 97.5% in the assay on U251 CNS; 81.5% with PC-3 prostate. The growth is 94.5% in the assay with SK-MEL-5 melanoma; 76.9% with UACC-62 melanoma; 74% in the assay on LOX IMVI melanoma; 93.4% with SK-MEL-28 melanoma; 97.7% in the assay with SK-MEL-2 melanoma; 95.2% with EKVX NSCLC. Further, the growth in the assay on SN12C renal is 89.4%; in the assay with UO-31 renal, 80.4%; in the assay on TK-10 renal it was 118%; in the assay on ACHN renal it was 98%; with CAKI-1 renal, 90.2%; in the assay with A498 renal it was 88.2%. Moreover, the growth is 84% in the assay with CCRF-CEM leukemia and 70.4% with MOLT-4 leukemia.
